From PubChem BioAssay AID940 (Emory University Molecular Libraries Screening Center, 2007) come the findings set out here.

“And” between values parts separate entries of the source, which are not always exact repeats. Equal entries are not always repeated. Screen size: about 260,000 compounds; about 2,200 (0.85%) were called active.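 How the source made its calls: active means compounds whose cAMP rise, as percent of the full-agonist control response, exceeds 60; inactive means the rest.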 Shown is part of a subset that was picked to be rich in actives. The source holds several records for some structures; these can differ, active in one and inactive in another.

The target in the experiment is Prostaglandin E2 receptor EP2 subtype (Homo sapiens) (UniProt P43116). The experiment in a line: EP2 receptor modulators, cAMP readout, primary screen, cell-based, HTRF cAMP, PGE2 stimulation (AID 940).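 Further: rat C6 glioma line stably carrying human EP2 under a CMV promoter; the protocol text gives 20 µM as final concentration; 100% = response of wells given 1 µM PGE2.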 As to conditions: EP2-expressing cells, cAMP HTRF FRET, PGE2 co-stimulation; at 25 µM; stronger effect = higher value. In general terms: TR-FRET usually uses a lanthanide donor and a delayed reading to cut background.
Sequence of Prostaglandin E2 receptor EP2 subtype (Homo sapiens) (P43116 whole entry, looked up): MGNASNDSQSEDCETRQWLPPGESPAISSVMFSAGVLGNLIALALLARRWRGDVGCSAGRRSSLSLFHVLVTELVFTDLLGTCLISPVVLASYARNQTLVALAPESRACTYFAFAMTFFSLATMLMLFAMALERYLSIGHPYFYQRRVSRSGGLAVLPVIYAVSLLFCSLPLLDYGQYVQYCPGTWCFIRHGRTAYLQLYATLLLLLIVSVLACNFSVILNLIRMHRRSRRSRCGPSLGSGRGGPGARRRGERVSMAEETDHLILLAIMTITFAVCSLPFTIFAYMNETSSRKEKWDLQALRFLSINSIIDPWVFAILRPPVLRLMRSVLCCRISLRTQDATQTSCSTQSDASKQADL
As to `CC1=CC(C)(C)N(C(=O)CSc2nnc(-c3ccccc3)o2)c2ccc(C)cc21`, the induction is 61.5% (active).

With `Cn1c(-c2ccc(F)cc2)cnc1SCC(=O)NCc1ccco1`, the induction is -17% (inactive) and -3.43% (inactive).

Turning to `CCOC(=O)C1=C(c2ccccc2)NC(=S)NC1c1ccc(Cl)cc1` (stereo not given), the induction was 47.1% (inactive).

Regarding `CC1(C)CCC[C@@]2(C)C1[C@@H](O)C[C@]1(C)C2CC[C@@H]2[C@@]3(C)CC[C@H](C(C)(C)O)[C@@H]3CC[C@@]21C` (stereo not given in full), the induction is 16.7% (inactive).

Take `CCN1CCCC1CN(Cc1cc2cc(OC)c(OC)cc2[nH]c1=O)C(=O)Nc1ccccc1Cl` (stereo not given): the induction is -41.6% (inactive).

Regarding `COc1cc(NC(=O)CSc2ncnc3c2sc2nc4cc(C)ccc4cc23)cc(OC)c1`, the induction was -7.45% (inactive).

Take `CCCOC(=O)Cn1cnc2sc(C)c(-c3ccc(Cl)cc3)c2c1=O`: the induction is 27.2% (inactive).

Regarding `O=C(c1ccn[nH]1)N1CCn2cc(C(F)(F)F)nc2C1`, the induction was -3.08% (inactive).

Consider `NC(=S)N/N=C/c1coc2cc(Cl)ccc2c1=O`, for which the induction is 5.33% (inactive).

In the case of `Cc1nn(CC(=O)Nc2ccc(C#N)cc2)c(C)c1[N+](=O)[O-]`, the induction was 40.4% (inactive).

Regarding `N#Cc1c(NC(=O)CSc2nc3ccccc3c(=O)n2Cc2ccco2)sc2c1CCCC2`, the induction was -3.51% (inactive).

Turning to `Cc1cc2cc(CN(CCO)C(c3nnnn3CC3CCCO3)C(C)C)c(=O)[nH]c2cc1C` (stereo not given), the induction is -0.77% (inactive).

For `CCc1nn(CC(=O)NCc2cccnc2)c(=O)c2cc3ccsc3n12`, the induction is 1.61% (inactive).

Take `CC1(C)Cc2c(C#N)c(SCc3nc4ccccc4[nH]3)nc(N3CCOCC3)c2CO1`: the induction is -21.7% (inactive).

Regarding `CCOC(=O)C(C)n1nc(-c2ccccc2)c2ccccc2c1=O` (stereo not given), the induction is 49.3% (inactive).

Turning to `O=C(CSc1nc(-c2ccco2)cc(C(F)(F)F)n1)Nc1ccc(Cl)cc1Cl`, the induction was -110% (inactive).

Turning to `COC(=O)c1ccc(S(=O)(=O)NCc2ccccc2)n1C`, the induction is 70.4% (active).

As to `Cc1cc(NC(=O)CN2CCCC(C)C2)n(-c2nc3ccccc3s2)n1` (stereo not given), the induction is 77.7% (active).

On to `NC(=O)Cn1c(=O)oc2ccccc21`, for which the induction is 8.45% (inactive).

Take `COc1ccccc1NC(=S)N1CCC(NC(=O)C23CC4CC(CC(C4)C2)C3)CC1`: the induction was -21% (inactive) and -7.94% (inactive).

For the compound `COc1cccc(CN2CCN(C(=O)c3ccccn3)[C@@H](C)C2)c1`, the induction is -14.5% (inactive).

Consider `Cc1nn2c(NCc3cccnc3)c3c(nc2c1-c1cccs1)CCC3`, for which the induction was -40.8% (inactive).

With `Cc1cccc(-n2c(C)c3c(C)nnc(C)c3c2C)c1`, the induction is -24.2% (inactive).

`CCn1c(SCC(=O)Nc2ccc(C)cc2C)nnc1C(C)C`: the induction was -31.6% (inactive).

Consider `CC1CCN(c2nc3c(c(=O)[nH]c(=O)n3C)n2CCCc2ccccc2)CC1`, for which the induction was 57.4% (inactive) and 67% (active).
